Experiment in all cases: NCI-60 one-dose screen, 48 h (100 = growth as untreated, 0 = no growth, -100 = all killed)
Details in all cases: 10 µM unless noted

Experiment [1] deals with SK-MEL-2 melanoma.
In experiment [2] the test system is EKVX NSCLC.
The test system of experiment [3] is SN12C renal.
Experiment [4] deals with UO-31 renal.
Experiment [5] relates to TK-10 renal.
The test system of experiment [6] is ACHN renal.
Experiment [7] has as its system CAKI-1 renal.
Experiment [8] concerns A498 renal.
Experiment [9] relates to CCRF-CEM leukemia.
The subject of experiment [10] is MOLT-4 leukemia.

The structures appear in SMILES notation. Compounds without any hit were thinned out: in the full panel of roughly 83,000, 20% have a hit.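 Note: values are percent growth. 100 is the growth of untreated cells, values between 100 and 0 indicate rising inhibition; between -100 and 0 indicates cell death.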 Values without a mark were called inactive. The source made the active and inactive calls. Rule for the calls: active = growth percent below 10; inactive = the rest.

Consider `O=C(O)c1cn(C2CC2)c2cc(N3CCN(Cc4cc(Cl)ccc4O)CC3)c(F)cc2c1=O`, for which the growth is 88% in [1]; 65.1% in experiment [2]; 65.3% in experiment [3]; 40.7% in experiment [4]; 81% in [5]; 44.3% in experiment [6]. The growth in [7] was 46.7%; in experiment [8], 94%; in [9], 45.9%; in experiment [10], 74.1%.

For the molecule `O=S(=O)(/N=c1/n(-c2ccccc2)nc2n1CCN2C1=NCCN1)c1ccc(-c2ccccc2)cc1`, the growth in experiment [1] is 115%; in experiment [2], 95.9%; in experiment [3], 93.6%; in experiment [4], 84.4%; in experiment [5], 108%; in experiment [6] it was 101%. For the same molecule, the growth is 92% in experiment [7], 82.9% in experiment [8], 94.7% in [9] and 95.1% in experiment [10].

Turning to `CC(C)c1ccc(/C=N/N=C(N)N)cc1`, the growth is 102% in experiment [1]; 87.1% in [2]; 93.8% in experiment [3]; 73.2% in experiment [4]; 95.1% in experiment [5]; 83.2% in experiment [6]. Besides, the growth in experiment [7] is 50.9%; in experiment [8] it was 106%; in [9] it was 35.7%; in experiment [10], 45.7%.

On to `COc1ccc2nc3cc(Cl)ccc3c(Nc3ccc(O)c(CN4CCCC4)c3)c2c1`, for which the growth in experiment [1] is -57.6% (active); in experiment [2], 51.3%; in experiment [3], 47.8%; in [4] it was -46.2% (active); in [5] it was 10.2%; in experiment [6] it was -38.9% (active). The growth is 8.96% (active) in [7], 62.3% in experiment [8], -6.84% (active) in [9] and 0.985% (active) in experiment [10].

As to `c1ccc(-c2nc(N3CCCNCC3)c3nc(-c4ccccc4)oc3n2)cc1`, the growth in experiment [1] was 102%; in experiment [2], 62.8%; in experiment [3], -22.5% (active); in experiment [4], 51.1%; in experiment [5] it was -47.3% (active); in experiment [6], -53.5% (active). In addition, the growth in experiment [7] is 40.1%; in experiment [8] it was 69.9%; in experiment [9] it was 12.7%; in experiment [10], 0.525% (active).

On to `Cn1cc(-c2nnc(-c3cn(C)c4ncc(Br)cc34)o2)c2ccccc21`, for which the growth in [1] was 99.1%; in [2] it was 74.1%; in experiment [3], 88.2%; in experiment [4], 61.4%; in [5] it was 114%; in [6], 81.4%. In addition, the growth in [7] is 45%; in experiment [8] it was 86.4%; in experiment [9] it was 102%; in experiment [10], 93.6%.

Consider `O=C(NCc1ccc(Cn2c(=O)sn(-c3ccccc3)c2=O)cc1)OCc1ccc2c(Br)cc(Br)c(O)c2n1`, for which the growth was -52.4% (active) in [1]; -92.3% (active) in experiment [2]; -61.4% (active) in experiment [3]; -100% (active) in experiment [4]; -90.5% (active) in experiment [5]; -100% (active) in experiment [6]. For the same molecule, the growth was -74.9% (active) in experiment [7], -41.6% (active) in experiment [8], 4.61% (active) in experiment [9] and 2% (active) in experiment [10].

For `CC1Cc2ccc(OCCN(C)C)cc2C1=O` (stereo not given), the growth is 91.9% in [1]; 109% in experiment [2]; 101% in experiment [3]; 88.1% in [4]; 84.6% in experiment [5]; 106% in experiment [6]. In addition, the growth was 98% in experiment [7], 91.2% in experiment [8], 103% in experiment [9] and 102% in experiment [10].

For the molecule `O=C(N/N=C/c1c(Cl)cccc1Cl)c1cccc(Nc2ccnc(C(F)(F)F)c2)c1`, the growth was 92.2% in experiment [1]; 74.4% in experiment [2]; 91% in experiment [3]; 77.4% in experiment [4]; 90.8% in experiment [5]; 87.5% in experiment [6]. The growth in [7] was 88%; in [8], 95.3%; in [9] it was 87.8%; in [10], 88.1%.

On to `COc1cc(C)cc2oc3oc(=O)c(C(=O)c4cc5cc(Br)ccc5o4)cc3c(=O)c12`, for which the growth in experiment [1] was 114%; in experiment [2] it was 100%; in experiment [3], 97.6%; in experiment [4], 72.7%; in experiment [5], 121%; in [6], 95.8%. In addition, the growth in experiment [7] is 91.8%; in experiment [8] it was 92.2%; in experiment [9] it was 120%; in [10], 106%.

Turning to `Cc1ccc(C2=C/C(=C/c3ccc(Br)cc3)C(=O)N2CCc2ccc(S(N)(=O)=O)cc2)cc1`, the growth in [1] is 98.6%; in [2], 92.8%; in experiment [3] it was 95.9%; in experiment [4], 61.8%; in experiment [5] it was 110%; in experiment [6] it was 97.7%. The growth in experiment [7] was 65%; in experiment [8], 78.5%; in experiment [9], 104%; in experiment [10], 82.1%.

Values taken from PubChem BioAssay (NCI).
